Screens from PubChem BioAssay.
An excerpt weighted towards active compounds, which were near 7.9% of everything screened.
Marburg entry inh: Marburg virus entry inhibition; Marburg virus pseudotyped entry inhibition, cell reporter; Potency, µM (doses to about 37.8 µM), without a hit: top-dose activity change, negative = inhibition, actives largely listed as inhibitors; 300,000 tested, 1.8% active; AID 540276; calls by dose curve; tested in HEK293 cells; also: potency is read from the fitted curve at half-maximal effect
HCV inh: inhibitors of hepatitis C virus infection; Huh7.5.1 HCVcc-Cre infection, luciferase reporter, 44 h; Potency, µM (titrated, usually from 41.8 µM), for inactives: at the highest dose activity change, negative = inhibition, actives largely listed as inhibitors; 340,000 tested, 3.4% active; active = well fitted inhibition curve with a large enough effect; inconclusive = small, poorly fitted or top-dose-only effect, or another doubt; inactive = no such curve, though single readings can be large or run the other way; also: potency is read from the fitted curve at half-maximal effect
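HCVcc-Cre virus at an moi near 0.5 was added right after compound to cells cultured 4 h from seeding (1,000 cells/well). Luciferase activity was determined 44 h later, 15 min after substrate addition at RT.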
FMDV antiviral: foot and mouth disease virus antiviral activity | FMDV antiviral cell-based qHTS | Potency, µM (top dose mostly 57.9 µM), without a hit: at the highest dose activity change, negative = inhibition, usual class: inhibitors | 410,000 tested, 1.2% active; calls by dose curve; tested in HEK293T cells; also: read-out not given here; potency is read from the fitted curve at half-maximal effect; nearly all actives have a fitted effect of over 45% in size
HCMV antiviral: blocks human cytomegalovirus replication. HFF cells, HCMV-luciferase reporter, 72 h; active compounds read low. activity change, negative = inhibition, % at 57.5 µM. 410,000 tested, 4.5% active. AID 1259415; in the data active = activity change below about -60%; inconclusive = no clear call, values can overlap the other calls; inactive = above about -39%
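Human foreskin fibroblasts infected with luciferase-reporter HCMV at MOI 1 PFU/cell, compounds at two doses. Luciferase measured 72 h post infection; normalized to buffer-only basal and Salinomycin (10uM) controls.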
LASV entry inh: blocks Lassa virus binding to or entry into cells; Lassa virus pseudotype entry inhibition, cell reporter; 300,000 tested, 1.2% active; AID 540256; Potency, µM (top dose mostly 37.9 µM), for inactives: top-dose activity change, negative = inhibition, most hits filed as inhibitors; calls by dose curve; tested in HEK293 cells; also: potency is read from the fitted curve at half-maximal effect; nearly all actives have a fitted effect of over 50% in size
* hit, by the source's call; u = inconclusive; x = no result given; ! = a repeat was not active; [ ] = remark or other dose. % is scaled to controls: 0 for no effect and ±100 for the full control effect.

SMILES	Marburg entry inh	HCV inh	FMDV antiviral	HCMV antiviral	LASV entry inh
COc1ccc(-n2cc3ccc([N+](=O)[O-])cc3n2)cc1	u	u	-35%	-96*	u
COCCn1c(=S)[nH]c2cc(C(=O)N3CCN(Cc4ccc5c(c4)OCO5)CC3)ccc2c1=O	6.5µM*	14µM*	14µM*	-99*	u
Cc1ccc(OCCN2C(=O)C(=O)c3cc(C)ccc32)cc1	x	u	-3%	-92*	x
Cc1cccc(Nc2cc(C)nc3nc(Cc4ccc(Cl)cc4)nn23)c1	u	x	-22%	-15	u
COc1ccc(C(=O)C[n+]2ccc3c(c2)nc(-c2ccccc2)n3C)cc1	11%	1%	-27%	-91*	15%
CC(=O)c1ccc(N2CCN(Cc3cc(=O)n4c(-c5ccccc5)csc4n3)CC2)cc1	-24%[46.1 µM]	13µM*	-25%	10	u
CCCCNC(=O)c1ccc(N2CCC3(CC2)OCCO3)c([N+](=O)[O-])c1	-6%	7%	0%	-11	u
Cc1ccc(NC(=O)COc2cccnc2[N+](=O)[O-])cc1S(=O)(=O)N1CCCCC1	u	u	40µM*	-35	u
CCOC(=O)c1cc(-c2ccccc2)n(CCC(=O)Nc2ccc(Cl)c(C(F)(F)F)c2)c1C	x	x	40µM*	0	-25%[46.1 µM]
CN(C)C(CNC(=O)c1cc(S(=O)(=O)N(C)c2ccc(F)cc2)ccc1Cl)c1ccco1 (centres undefined)	-16%	u	-8%	u	-9%
COc1cccc(-c2nc(S(=O)(=O)c3ccc(C)cc3)c(N3CCCCC3)o2)c1	-19%[46.1 µM]	x	6%	-25	u
O=C(NCCc1ccccc1)c1ccc2c(c1)N(Cc1c(F)cccc1Cl)C(=O)CS2	u	x	-16%	-12	u
COC(=O)C1=CN(c2ccc(OC)cc2)C=C(C(=O)OC)C1c1ccc(C)c([N+](=O)[O-])c1	u	u	u	-78*	u
CCOc1ccc(NC(=O)CCn2c(=O)c3cccn3c3cccnc32)cc1	x	x	-1%	-17	-9%[46.1 µM]
CC(C)c1ccc(NC(=O)C2CCCN2S(=O)(=O)c2ccc3nc(-c4ccccc4)[nH]c3c2)cc1 (centres undefined)	x	x	-6%	-20	-12%[46.1 µM]
COC(=O)c1ccccc1NC(=O)Cn1c(=O)n(CCC(=O)NCc2ccc3c(c2)OCO3)c(=O)c2ccccc21	0%[46.1 µM]	x	16%	26	18%[46.1 µM]
O[C@H]1CN(Cc2cccs2)[C@@H](c2ccc(Cl)cc2)C[C@H]1n1cc(C2CC2)nn1	x	x	x	x	-24%[46.1 µM]
O=C(Nc1nnc(S(=O)(=O)N2CCc3ccccc32)s1)c1cccc(Cl)c1	x	x	u	-25	14%[46.1 µM]
C=CCCc1ccc(C#N)c(SCc2c(C(=O)OCC)c3cc(OC(C)=O)c(Br)cc3n2C)n1	u	u	u	x	7.9µM*
O=C(C1CCCCN1S(=O)(=O)c1ccccc1)N1CCCCC1 (centres undefined)	0%	u	-9%	-7	7%
Cc1cc(C)nc(-n2ncc3c2CC(c2ccccc2)CC3=O)n1 (centres undefined)	-4%[46.1 µM]	9%	-25%	u	u
O=C(CN1c2ccccc2Sc2ccccc21)NNC(=O)Nc1cccc(Cl)c1	u	-20%	17%	-73*	u
Cc1ccccc1C(=O)Nc1ccc(C(=O)OCc2cc(=O)n3c4c(sc3n2)CCCC4)cc1	x	x	-15%	-30	u
CC1CCN(c2ccc(C(=O)Nc3ccc4c(c3)OCO4)cc2[N+](=O)[O-])CC1	u	4.5µM*	-29%	-61*	-28%
COc1ccc(OC)c(-n2nnnc2SCC(=O)Nc2ccc3c(c2)OCCO3)c1	-18%	u	x	1	1%
SMILES	Marburg entry inh	HCV inh	FMDV antiviral	HCMV antiviral	LASV entry inh
CCCOc1ccc(C(=O)Nc2ccc3oc(-c4ccc5ccccc5c4)nc3c2)cc1	x	x	24%	36	12%[46.1 µM]
COc1ccc(-n2nc(C(=O)N3CCN(c4cccc(C)c4)C(C)C3)c3c4ccccc4n(C)c3c2=O)cc1Cl (centres undefined)	3%[46.1 µM]	x	-6%	13	24%[46.1 µM]
OCCN1CCN(C2Cc3cc(Cl)ccc3Sc3ccc(Cl)cc32)CC1 (centres undefined) (tested in a mixture with another compound)	u	u	-20%	x	u
C/C(=N\N1C(=O)c2ccccc2NC1c1ccccc1)c1ccccc1O (centres undefined)	x	u	15%	-92*	x
COc1ccc(C)cc1NC(=O)CSc1nc(=O)n(Cc2ccncc2)c2c1CCC2	x	x	0%	-103*	5%[46.1 µM]
ON=C1c2ccccc2-c2ccc(O)cc21	0%	u	38%	-30	23%[46.1 µM]
Cc1c(C(=O)NCC2(N3CCCCC3)CCCC2)cnn1-c1nccc(-c2ccccc2F)n1	x	x	-7%	x	x
COc1cc(/C=C2/CCC/C(=C\c3cc(O)c(OC)c(Cl)c3)C2=O)cc(Cl)c1O	u	11µM*	u	-100*	u
O=P(Cc1ccccc1)(c1ccccc1)c1ccccc1	3%	15%	-5%	-31	0%
CCOC(=O)C1CCN(c2cc3c(cc2NC(=O)c2ccc(F)cc2)n(C)c(=O)n3C)CC1	-7%[46.1 µM]	u	-23%	-33	4%[46.1 µM]
Cc1cc(C)c(C(=O)/C=C/c2ccco2)c(=O)[nH]1	2%[46.1 µM]	-5%	27%	23	-7%
O=S1(=O)N=C(Nc2cccc(C(F)(F)F)c2)c2ccccc21	22%[46.1 µM]	x	45%	-27	1%[46.1 µM]
C[C@@H]1CC2C3CCC4=CC(=O)C=C[C@]4(C)[C@@]3(F)[C@@H](O)C[C@]2(C)[C@@]1(O)C(=O)CO (some centres undefined)	-5%	x	x	x	x
COC(=O)Nc1nc2ccc(SC(C)C)cc2[nH]1	x	u	45%	-82*	x
CCc1cccc(NC(=O)C2CCN(c3ncnc4sc(C)c(C)c34)CC2)c1	x	11µM*	u	-39	x
C=C1C(=O)O[C@@H]2[C@H]3O[C@]3(C)CCC=C(C)CC[C@@H]12	22µM*	x	-19%	x	9.2µM*
CCOc1ccc(CCNS(=O)(=O)c2ccc(-c3ccc(=O)[nH]n3)o2)cc1OCC	x	0%	17%	9	x
C/C(=N\NC(=O)c1n[nH]c2c1CCC2)c1ccco1	u	-2%	-25%	-65*	u
O=C(NNC(=O)c1ccc(NC(=O)c2ccccc2)cc1)Nc1ccccc1	x	1%	-6%	-62*	x
CC(C)c1nc(N2CCOCC2)c(C#N)c2c1CCCC2	u	7.1µM*	u	u	-30%
COc1ccc(-c2nc(NC(=O)c3c(C)noc3C)sc2C)cc1	-23%	u	u	-61*	u
COc1ccccc1N1CCN(c2nc3ccc(C(=O)c4ccccc4)cc3n3c(C)nnc23)CC1	x	x	-4%	0	11%[46.1 µM]
CCCNC(=O)C1(C)CCCN(Cc2cccc3ccccc23)C1 (centres undefined)	x	x	-7%	-18	x
Cc1ccc2c(c1)N(C(=O)CCC(=O)NCc1ccccc1)CC(C)O2 (centres undefined)	x	-4%	-2%	-31	x
CCN(CC(=O)Nc1ccccc1OC)C(=O)c1ccc2[nH]c3c(c2c1)CC(C)CC3 (centres undefined)	x	10µM*	u	-6	x
CN1CCN(C(=O)c2ccc3c(c2)N(Cc2c(F)cccc2Cl)C(=O)c2ccccc2S3)CC1	u	x	-8%	-7	-14%[46.1 µM]
CC(=O)Nc1ccc(NC(=O)C(C)OC(=O)/C=C/c2cn(-c3ccccc3)nc2-c2cccnc2)cc1 (centres undefined)	u	u	u	-94*	u
N#Cc1cccc(N=Cc2c(O)ccc3ccccc23)c1	-21%	-25%	-24%	-61*	-12%
O=C(NC1CCCC1)C(c1ccc(F)cc1)N(Cc1ccccc1Cl)C(=O)CCl (centres undefined)	u	u	28µM*	-21	-15%
COc1cccc2c1-c1c(O)cccc1C2=O	x	1%	-9%	-3	x
